FMDV inh = antivirals against foot and mouth disease virus; actives 1.2% (n = 410,000); Potency, µM (titrated, usually from 57.9 µM), without a hit: at the highest dose activity change, negative = inhibition, most hits filed as inhibitors; FMDV antiviral cell-based qHTS; calls by dose curve; tested in HEK293T cells; note: read-out not given here; potency is the fitted concentration of half-maximal effect; nearly all actives have a fitted effect of over 45% in size
HCV inh = blocks hepatitis C virus; Potency, µM (top dose mostly 41.8 µM), for the others: top-dose activity change, negative = inhibition, hits mostly inhibitors; Huh7.5.1 HCVcc-Cre infection, luciferase reporter, 44 h; actives 3.4% (n = 340,000); active = well fitted inhibition curve with a large enough effect; inconclusive = small, poorly fitted or top-dose-only effect, or another doubt; inactive = no such curve, though single readings can be large or run the other way; note: potency is the fitted concentration of half-maximal effect
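Infectious HCVcc-Cre (~0.5 moi) was added to cells just after compound, with cells seeded 4 h earlier at 1,000 per well. Luciferase activity after 44 h culture reported infection; substrate was incubated 15 min at room temperature before reading.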
VACV mCherry inh = inhibitors of vaccinia virus infection (mCherry reporter signal). Vaccinia virus mCherry reporter infection, fluorescence. actives 0.63% (n = 310,000). Potency, µM (top dose mostly 36.5 µM), for the others: at the highest dose activity change, negative = inhibition, hits mostly inhibitors; calls by dose curve; tested in A549 cells; note: potency is the fitted concentration of half-maximal effect; nearly all actives have a fitted effect of over 35% in size
HCMV inh = blocks human cytomegalovirus replication. actives 4.5% (n = 410,000). HFF cells, HCMV-luciferase reporter, 72 h; stronger effect = lower value. activity change, negative = inhibition, % at 57.5 µM; in the data active = activity change below about -60%; inconclusive = no clear call, values can overlap the other calls; inactive = above about -39%
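Two compound doses tested in HFFs infected with HCMV-luciferase, MOI 1 PFU/cell, 72 h at 37C. Lysate luminescence read with OneGlo; data normalized against buffer-only and 10uM Salinomycin inhibitor controls.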
VACV Venus inh = vaccinia inhibition (Venus reporter). Vaccinia virus Venus reporter expression, fluorescence. Potency, µM (highest dose often 36.5 µM), for inactives: at the highest dose activity change, negative = inhibition, hits mostly inhibitors. actives 0.46% (n = 330,000); calls by dose curve; tested in A549 cells; note: potency is the fitted concentration of half-maximal effect; nearly all actives have a fitted effect of over 30% in size
Starred values were filed as active, the others as inactive; i = inactive; u = inconclusive; x = no result shown; ! = not confirmed by another sample; [ ] = remark or other dose. In the library only some 7.3% were active in any assay of this set; here they are far more common. % is set by controls: 0 for no effect and ±100 for the full control effect.

SMILES	FMDV inh	HCV inh	VACV mCherry inh	HCMV inh	VACV Venus inh
Cc1ccc(C)c(CN2CCC(CNC(=O)Nc3ccc(Br)cc3F)CC2)c1	u	u	u	-78.5*!	u
CC(C)OCc1cc(CN2CCN(c3ccccc3)CC2)c(O)c2ncccc12	u	x	11.2µM*	-70.0*	u
CCN(CC)C(=O)Cn1nnc2sc(-c3ccccc3)cc2c1=O	14.8%	x	-12.5%	2.0	-10.8%
CCCCCCCCCCCCCCCC(O)C(N)CO (centres undefined)	-3.1%	0.0%[8.37 µM]	i	-98.3*	-10.0%
O=C(Cc1csc(N2CCOCC2)n1)N/N=C/c1ccc(Cl)cc1Cl	u	11.2µM*	x	1.9	x
C[C@@H]1CC=C[C@H]2[C@H]1C(=O)N(Cc1ccccc1)[C@H]2c1ccc(C(F)(F)F)cc1	u	u	-10.2%	-26.0	-25.9%
CCOC(=O)[C@]12CCCC=C1N(Cc1ccco1)C(=O)[C@H](CC(=O)N1CCSCC1)C2	-12.1%	x	-2.6%	-81.6*	-6.8%
COC(=O)c1ccccc1COc1cccn2c(N(C)CC3CC3)c(C)nc12	-21.8%	x	i	-99.4*	-7.0%
Cc1ccc(NC(=S)Nc2ccc(C(C)C)cc2)cc1S(=O)(=O)N1CCCCCC1	0.0%	6.31µM*	u	-99.0*	u
COc1ccc(N=C2NC(=O)/C(=C/c3ccc(O)c(OC)c3)S2)cc1	1.8%	-16.5%	u	-64.1*	10.5%
Cc1cc(C(=O)COC(=O)C2=COCCO2)c(C)n1-c1ccccc1	u	u	-1.5%	u	-8.6%
O=C(NCC1Cc2cc(F)cc(-c3cnccn3)c2O1)c1cccc(-c2ccccc2F)c1 (centres undefined)	0.0%	x	i	x	-13.2%
CCCOc1ccc(Br)cc1/C=N/O	-8.5%	10µM*	x	10.2	u
CC(=O)Nc1ccc(NC(=O)CCC(=O)OCC(=O)c2ccc(F)cc2)cc1	-5.6%	26.9%	x	-30.1	x
CC1=NN(c2nc3ccccc3[nH]2)C(=O)C1Cc1ccccc1 (centres undefined)	15.7%	3.55µM*	-27.4%	x	-18.4%
Nn1c(Cc2cccc3ccccc23)nnc1SCc1c(F)cccc1Cl	-8.2%	3.6%	-27.6%	u	-21.0%
CN1C/C(=C/c2ccsc2)C(=O)/C(=C/c2ccsc2)C1	28.2µM*	u	u	-85.7*	u
N#Cc1c[nH]n2c(NC3CCCCC3)c(-c3ccccc3F)nc12	-8.2%	x	u	-17.9	u
O=C(NCc1cccc2ccsc12)c1cccs1	-2.1%	16.1%	-5.8%	6.0	-4.6%
O=C(CN1C(=O)c2cccc3cccc(c23)C1=O)N1CCN(Cc2ccc3c(c2)OCO3)CC1	u	22.4µM*	u	-16.1	-6.5%
CN(C)c1cc(-c2ccc(Cl)cc2Cl)oc(=O)c1Cl	-4.3%	-16.9%	x	u	x
CC(=O)OC1CC2(O)C3CCC4CC(O)CCC4(C)C3CCC2(C)C1C1=CC(=O)OC1 (centres undefined)	u	u	35.5µM*	-97.0*	u
CC(=O)c1cc2ccc(O)cc2oc1=O	-16.2%	16.3%	x	-33.4	x
Cc1ccc(C(=O)Nc2cccc(S(=O)(=O)N3CCCC3)c2)o1	-19.0%	0.9%	x	18.7	x
CC(C)C[C@H]1CN([C@@H](Cc2ccc(O)cc2)CN2CCC[C@H]2CN2C(=O)C(=O)NC[C@@H]2Cc2ccccc2)C(=O)C(=O)N1CC1CCCCC1	20.1%	x	-8.5%	-11.7	-10.1%
SMILES	FMDV inh	HCV inh	VACV mCherry inh	HCMV inh	VACV Venus inh
O=C(Nc1c(F)cccc1F)c1ccc2c(c1)CCN2S(=O)(=O)c1ccccc1	0.316µM*	u	-12.8%	-31.8	-24.6%
O=C(Nc1ccccc1)N(C1=NCCCCS1)c1ccccc1	8.6%	-16.5%	x	-104.1*	1.4%
CN(C)/N=C/c1c(O)ccc2ccccc12	4.1%	10µM*	x	-10.7	-13.2%
COC(=O)c1sc(NC(=O)c2ccc([N+](=O)[O-])o2)c(C#N)c1C	u	11.2µM*	x	0.0	x
CCN(CC)S(=O)(=O)c1ccc2c(c1)N(CC(=O)N1CCN(c3cc(Cl)ccc3C)CC1)C(=O)CO2	u	x	-11.4%	7.5	-15.7%
COc1cccc(CC2(CO)CCCN(Cc3c(C)cc(C)cc3-n3cccn3)C2)c1 (centres undefined)	-10.5%	u	-7.8%	-68.8*	-23.2%
CC(Oc1ccc2c(-c3ccccc3)cc(=O)oc2c1)C(=O)NCc1ccccn1 (centres undefined)	-21.4%	25.1µM*	-8.5%	-33.7	-3.1%
O=C1/C(=C/c2ccco2)SC(=S)N1C1CCS(=O)(=O)C1 (centres undefined)	0.0%	-28.6%	-3.2%	u	-9.3%
NNC(=O)c1ccc(OCC2CC(c3ccc(Cl)cc3)=NO2)cc1 (centres undefined)	26.0%	u	-25.5%	-95.1*	u
CCCSc1ccc2nc(-c3ccccc3)cn2c1	2.24µM*	u	-21.3%	-63.8*	-14.5%
CCOC(=O)c1ccc(NS(=O)(=O)c2cc3c4c(c2)CCN4C(=O)CC3)cc1	21.2%	10.0%	-2.0%	-81.0*	-18.8%
CC1(c2ccc3ccccc3c2)NC(=O)N(CC(=O)NCC(C)(C)N2CCOCC2)C1=O (centres undefined)	-10.1%	-13.9%	-5.8%	15.6	-2.6%
O=[N+]([O-])c1ccc(NCCCN2CCOCC2)c([N+](=O)[O-])c1	-10.0%	1.3%	-11.8%	2.1	33.7%
COc1ccc(CC(N)c2csc(NC(=O)c3cc(C(C)(C)C)oc3C)n2)cc1 (centres undefined)	0.0%	x	-21.5%	53.6	-17.5%
COCCn1c(C)cc(C(=O)COc2ccc(C)nc2[N+](=O)[O-])c1C	3.55µM*	-18.3%	x	-93.9*	x
O=C(c1ccccc1)c1ccc(OCCOCCN2CCN(Cc3ccccc3)CC2)cc1	u	14.1µM*	u	-25.9	-26.2%
O=S(Cc1ccc(Br)cc1)Cc1nnc(SCc2c(F)cccc2Cl)n1-c1ccccc1 (centres undefined)	35.5µM*	u	-11.9%	u	-29.0%
CCC(C)n1ncn(-c2ccc(N3CCN(c4ccc(O)cc4)CC3)cc2)c1=O (centres undefined)	u	-22.7%	u	u	u
Cc1cc(Cl)ccc1NC(=O)c1cc(S(=O)(=O)N2CCOCC2)cn1C	-5.4%	x	-4.6%	u	-7.5%
CN(Cc1ccccc1)C(=O)c1ccc2nc([C@@H]3O[C@H](CO)[C@H](O)[C@H](O)[C@H]3O)[nH]c2c1	-6.3%	x	0.2%	-2.2	0.3%
